In PubChem BioAssay (NCI):
About 79,000 compounds went through this panel and 15% of them were active in at least one assay; those are over-represented in the sample as a whole. A number with no mark means an inactive call. Active and inactive are the calls of the source. Rule as the data show it: active = growth inhibition above about 70%; inactive = the rest.

Key:
[1] = NCI Yeast Anticancer Drug Screen. Data for the rad50 strain (AID 155);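 also: 0% = growth of vehicle-only cultures of the same strain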; details: S. cerevisiae rad50 strain growth inhibition, hits give high values
How it was run: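 Readout: growth inhibition relative to vehicle-treated cultures. Compound exposure was carried out in a genetically defined yeast strain deficient in DNA damage repair.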

[2] = NCI Yeast Anticancer Drug Screen. Data for the mec2-1 strain (AID 157); details: S. cerevisiae mec2-1 strain, hits give high values
How it was run: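 Using mec2-1 yeast: add compound, measure growth, express inhibition versus vehicle-treated cultures.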

[3] = NCI Yeast Anticancer Drug Screen. Data for the sgs1 mgt1 strain (AID 161);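 also: 0% = growth of cultures given vehicle only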; details: S. cerevisiae sgs1 mgt1 strain, hits give high values
How it was run: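 Growth of a repair-deficient yeast mutant was monitored after compound treatment and expressed as inhibition relative to vehicle-treated cultures.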

[4] = NCI Yeast Anticancer Drug Screen. Data for the cln2 rad14 strain (AID 165);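 also: 0% = growth equal to vehicle treated cultures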; details: S. cerevisiae cln2 rad14 strain, hits give high values
How it was run: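 Yeast strain cln2 rad14, bearing defects in cell cycle control and DNA repair, serves as the test system; values reflect growth inhibition compared with vehicle.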

[5] = NCI Yeast Anticancer Drug Screen. Data for the bub3 strain (AID 167); details: S. cerevisiae bub3 mutant strain, hits give high values
How it was run: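 Readout: yeast growth inhibition, expressed relative to vehicle-only wells. The test organism is a mutant strain from a panel with lesions in DNA repair or checkpoint genes.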

[6] = NCI Yeast Anticancer Drug Screen. Data for the mlh1 rad18 strain (AID 175); details: S. cerevisiae mlh1 rad18 strain growth inhibition, hits give high values
How it was run: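 Steps: expose repair-defective yeast to compound; measure growth; express inhibition against vehicle-treated controls.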

[7] = at 5.0 µM (retest, dose inferred, filed as 0.5)
[8] = at 50.0 µM (retest, dose inferred, filed as 5.0)

| Compound | growth inhibition [1, 7] | growth inhibition [1, 8] | growth inhibition ([1]; at 50.0 µM) | growth inhibition [2, 7] | growth inhibition [2, 8] | growth inhibition ([2]; at 50.0 µM) | growth inhibition [3, 7] | growth inhibition [3, 8] | growth inhibition ([3]; at 50.0 µM) | growth inhibition [4, 7] | growth inhibition [4, 8] | growth inhibition ([4]; at 50.0 µM) | growth inhibition [5, 7] | growth inhibition [5, 8] | growth inhibition ([5]; at 50.0 µM) | growth inhibition [6, 7] | growth inhibition [6, 8] | growth inhibition ([6]; at 50.0 µM) |
| --- | --- | --- | --- | --- | --- | --- | --- | --- | --- | --- | --- | --- | --- | --- | --- | --- | --- | --- |
| Cc1ccc(C)c(C2CCCCC2O)c1 (configuration not stated) | -1% | -80% | 4.5% | -8% | -25% | -11.7% | -1% | -23% | -9.1% | 9% | -5% | 71.5% (active) | -13% | -87% | 51.1% | 0% | -40% | -16.1% |
| CC(=O)N1C=C2CCC3c4ccccc4NC3C2CC1 (configuration not stated) | -2% | 15% | 33.2% | 1% | 4% | 4.05% | -4% | 13% | 34.5% | -51% | 0% | -29.1% | -11% | 47% | -4.6% | -7% | -2% | 19.1% |
| CCOC(=O)C1=C(N)OC(c2ccccc2)=C(C#N)C1c1ccc(C)cc1 (configuration not stated) | 8% | 90% (active) | 96.1% (active) | 4% | 91% (active) | 97% (active) | 11% | 92% (active) | 97.3% (active) | 0% | 86% (active) | 96.6% (active) | -4% | 87% (active) | 96.3% (active) | 3% | 90% (active) | 96.5% (active) |
| COC(=O)c1nc(=S)[nH]c(C(=O)OC)c1C(=O)c1c(C)[nH]c2ccccc12 | -7% | -2% | -25% | -3% | 7% | -5.5% | 2% | 1% | -5.15% | 1% | -4% | 30.7% | -6% | -7% | -2.3% | -7% | -2% | 62.2% |
| Cc1cc(N)c2cc(OCCOc3ccc4nc(C)cc(N)c4c3)ccc2n1 | 68% | 91% (active) | 97.5% (active) | 69% | 94% (active) | 95.2% (active) | 77% (active) | 93% (active) | 92.5% (active) | 71% (active) | 92% (active) | 84.7% (active) | 79% (active) | 95% (active) | 93.7% (active) | 91% (active) | 94% (active) | 95.2% (active) |
| CCOC(=O)C(F)C(Br)C(=O)OCC (configuration not stated) | 22% | 98% (active) | 90.5% (active) | 28% | 99% (active) | 91.8% (active) | 100% (active) | 100% (active) | 91.5% (active) | 98% (active) | 98% (active) | 89.8% (active) | 99% (active) | 100% (active) | 90.7% (active) | 49% | 98% (active) | 90% (active) |
| CN(C)CC1CCC/C(=C\c2ccc(Cl)c(Cl)c2)C1=O (configuration not stated) | 19% | 98% (active) | 69.3% | 9% | 98% (active) | 81.8% (active) | -1% | 97% (active) | 86.5% (active) | 7% | 97% (active) | 86.5% (active) | -22% | 98% (active) | 86% (active) | 6% | 97% (active) | 89.3% (active) |
| CC(C)=NOc1ccc([N+](=O)[O-])cc1[N+](=O)[O-] | 19% | 87% (active) | 89.9% (active) | 11% | 81% (active) | 53% | 17% | 84% (active) | 54.1% | 2% | 48% | 30.5% | 4% | 81% (active) | 55.3% | 5% | 93% (active) | 71.3% (active) |
| O=C(CCCN1CCN2Cc3[nH]c4ccccc4c3CC2C1)c1ccc(F)cc1 (configuration not stated) | 5% | 58% | 98.8% (active) | 7% | 73% (active) | 98.7% (active) | 20% | 92% (active) | 66.8% | 2% | 59% | 95.6% (active) | 4% | 60% | 92.1% (active) | 37% | 88% (active) | 99.3% (active) |
